Most compounds without a hit are left out; they make up all but 0.74% or so of the library.
cardiac RTF act – increases calcium sensitivity of human cardiac regulated thin filaments; P19429+P45379; IANBD-labeled TnC RTF fluorescence at EC20 calcium; 0% EC20 calcium, 100% full calcium; activation, % at 7.2 µM; 0.24% of 340,000 active; AID 493008;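 active means activation above the mean over all tested compounds plus 3 SD, cut at about 30% in these data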;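 further: rise in fluorescence read as greater calcium sensitivity of cardiac thin filaments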
Keap1-Nrf2 PPI – inhibitors of human Keap1-Nrf2 protein-protein interaction; Q14145; Keap1 Kelch-Nrf2 peptide fluorescence polarization, 1536-well; inhibition, % at 9.4 µM; 0.15% of 340,000 active; AID 504523; in the data active means inhibition above about 12%;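 further: human Keap1 Kelch domain with fluorescein labeled Nrf2 9mer peptide probe; 0% = neutral control wells and 100% = peptide positive control; higher means more block of Keap1 binding to Nrf2 peptide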
eLon inh – inhibitors of E. coli Lon protease; purified E. coli Lon protease, fluorescence polarization; inhibition, % at 7.94 µM; P0A9M0; 0.42% of 360,000 active; in the data active means inhibition above about 13%, passing the limit was not always enough;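 further: 0% = enzyme with probe and DMSO and 100% = no enzyme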
RTF Ca sens inh – cardiac RTF calcium desensitization | IANBD-labeled cardiac RTF, Ca2+ fluorescence | 0.12% of 340,000 active | inhibition, % at 7.15 µM | AID 493244 | P19429+P45379;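 active means inhibition above the mean inhibition of all tested compounds plus 3 SD, cut at about 17% in these data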;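 further: assay run at fixed EC70 calcium of 1.6 mM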
LANA DNA inh – KSHV C-LANA DNA binding inhibition; MBP-C-LANA/FAM-LBS DNA binding, fluorescence polarization; inhibition, % at 9 µM; 0.078% of 340,000 active; AID 504423;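 active means highest replicate inhibition at or above 60% at 9 µM, even if other replicates fall short; inactive means all replicates below 60% inhibition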;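 further: 0% = neutral control wells and 100% = 4 µM acridine orange control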
E coli Lon conf – E. coli Lon inhibition confirmation; shares compounds with eLon inh; purified E. coli Lon, fluorescence polarization; inhibition, % at 7.94 µM; 31% of 1,400 active; AID 602230; in the data active means inhibition above about 16%;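 further: 0% = enzyme with probe and DMSO and 100% = no enzyme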
Active calls of the source: *; i = inactive; / = no result shown; + = active, no number.

SMILES	cardiac RTF act	Keap1-Nrf2 PPI	eLon inh	RTF Ca sens inh	LANA DNA inh	E coli Lon conf
O=S(=O)(c1ccccc1)N1CC2CC(Br)C(Br)CC21 (configuration not stated)	/	/	-3	/	/	/
COc1cc(C=C2C(=O)C=CC2=O)ccc1O	/	/	-139	/	/	/
Cc1cccc(NC(=O)NCc2ccc3c(c2)cc(C)n3C)c1	-3	4	30*	-2	-1	13
C/C(=N\Nc1ccc(S(=O)(=O)N2CCCCC2)cn1)c1ccc(O)cc1	0	1	4	7	2	/
O=C(COC(=O)c1ccc(F)cc1F)NCc1ccc2c(c1)OCO2	-1	-5	-8	7	0	/
CC(OC(=O)C1COc2ccccc2O1)C(=O)c1ccccc1 (configuration not stated)	/	/	-12	/	/	/
CCN=c1scc(C)n1/N=C/c1ccc(O)c(O)c1O	-3	-7	25*	-1	1	22*
Cc1cc(Br)cn2c(Cc3ccsc3)c(-c3ccc(Cl)cc3)nc12	/	/	17*	/	/	30*
O=C(C[C@H]1C(=O)N(c2ccccc2)C[C@@H]1Cc1ccccc1)Nc1ccccc1	/	/	-3	/	/	/
CN(CCC#N)C(=O)COC(=O)C1c2ccccc2Oc2ccccc21	1	-5	2	-38	0	/
Cc1ccc2sc(C)[n+](CCCS(=O)(=O)[O-])c2c1	1	-5	-5	-9	2	/
CCOc1ccc(CCN2C(=S)N([C@@H](CC(C)C)CN3CCCC3CN3C(=S)NC[C@@H]3CC(C)C)C[C@@H]2CC(C)C)cc1 (some centres not stated)	2	0	-9	-2	7	/
CC1=C(C(N)=O)S(=O)(=O)c2ccccc21	3	5	18*	-8	3	29*
O=C(CSc1nc(-c2ccc(F)cc2)nc2c1Cc1ccccc1O2)Nc1ccc(C(=O)O)cc1	-17	3	-11	12	0	/
CC(C)C#Cc1cnc2c(c1)C(=O)N([C@@H](C)CO)C[C@@H](C)[C@H](CN(C)Cc1cccc(F)c1)O2	/	/	-2	/	/	/
O=C(/C=C/c1ccc(Cl)cc1)NC(=S)Nc1ccccc1C(=O)O	0	-3	17*	-8	-2	-7
CSCCC(NS(=O)(=O)c1cccc(C(F)(F)F)c1)C(=O)N1CCN(C(=O)c2ccco2)CC1 (configuration not stated)	-1	-6	52*	-2	-2	2
CC(=O)c1c(C)[nH]c(C(=O)OCC(=O)N(Cc2ccccc2)C(C)(C)C)c1C	3	-3	71*	-8	-2	-63
CCOC(=O)c1cc2c(ccn2C)n1CC(=O)N1CCC(Cc2ccccc2)CC1	0	-6	20*	-22	0	10
COC(=O)c1ccc(OC(=O)c2ccccn2)cc1	-3	-5	-9	6	-1	/
O=C1C=CC(=Nc2cccc3c2C(=O)c2ccccc2-3)O1	15	3	+	-50	11	6
O=C(CCS(=O)(=O)Cc1ccccc1)N1CCc2ccccc2C1	-7	-2	-4	-1	0	/
COc1ccccc1-c1nc2n(n1)C(c1ccc(Cl)cc1)C(C(N)=O)=C(C)N2 (configuration not stated)	-3	-1	16*	-4	2	-8
Cc1ccc(NC(=O)CS(=O)CC(=O)Nc2ccccc2-c2ccc(C)o2)cc1 (configuration not stated)	1	2	114*	-2	0	0
CN1/C(=C\C=N\O)C(C)(C)c2ccccc21	-3	-8	-2	-19	1	/
SMILES	cardiac RTF act	Keap1-Nrf2 PPI	eLon inh	RTF Ca sens inh	LANA DNA inh	E coli Lon conf
Cc1cc2cc(CNC(=O)Nc3cccc(Cl)c3)ccc2n1C	3	-2	40*	-14	0	45*
CCOC(=O)C(=O)N(CC)C1CCS(=O)(=O)C1 (configuration not stated)	-2	0	17*	-5	-2	-6
COC(=O)CNC(=O)C(NC(=O)OCc1ccccc1)C(C)C (configuration not stated)	3	0	4	4	2	/
COc1ccc(OC)c(CN2CCN(C(=O)c3ccc(C)c(S(=O)(=O)Nc4ccccc4OC)c3)CC2)c1	-1	-4	2	1	1	/
N#C/C(=C\c1ccc(N2CCOCC2)c([N+](=O)[O-])c1)c1nc2ccccc2[nH]1	-4	1	-6	7	-1	/
CCCCNC(=O)C1(C)CCCCN1Cc1ccccc1-c1ccccc1 (configuration not stated)	/	/	-6	/	/	/
COc1ccc(NC(=O)Nc2ccc(OCc3ccccc3)cc2)cn1	9	1	25*	-15	15	25*
Cc1ncc([N+](=O)[O-])n1CC(=O)Nc1cccc(C(F)(F)F)c1	-9	-3	29*	0	3	-91
O=C1N/C(=C/c2ccc(N3CCCC3)cc2)C(=O)N1c1ccccc1	6	-4	-59	-8	-1	/
CCOC(=O)[C@]12CCCC=C1N(Cc1cccc3ccccc13)C(=O)[C@H](CC(=O)NCCCN1CCCC1=O)C2	/	/	2	/	/	/
CCCc1nn(C)c(C(=O)Nc2cccc(Cl)c2)c1Cl	-1	-4	30*	4	1	2
CCN1CCN(C(CNS(=O)(=O)c2ccccc2)c2cccnc2)CC1 (configuration not stated)	0	-6	19*	0	-1	-6
O=C(NCC1CCCCC1)c1cc(-c2cc(F)ccc2OCC2CCCO2)n[nH]1 (configuration not stated)	/	/	-3	/	/	/
CCOC(=O)N1CCN(C(=O)C[C@@H]2C[C@@]3(C(=O)OCC)CCCC=C3N(Cc3ccco3)C2=O)CC1	/	/	1	/	/	/
O=C1c2ccccc2C(=O)N1SC1CCCCC1	4	-30	19*	2	3	-65
CCOC(=O)c1c2c3c(cccc3n(C)c1=O)C(=O)c1ccccc1-2	3	7	144*	-9	2	65*
CCNC(=O)C1(C)CCCN(Cc2cccc(Oc3ccccc3)c2)C1 (configuration not stated)	/	/	-5	/	/	/
CC(C)C1Cc2[nH]c(=S)[nH]c(=O)c2C(c2ccc(F)cc2)O1 (configuration not stated)	/	/	-9	/	/	/
CCCCN1C(=O)C(CC(=O)NCCN2CCOCC2)CC(C(=O)N(CC)CC)=C1C (configuration not stated)	/	/	0	/	/	/
C[C@H]1CN([C@@H](C)CO)C(=O)CCCn2nncc2CO[C@H]1CN(C)C(=O)NC1CCCCC1	/	/	13*	/	/	-3
COc1ccc(C2Nc3ccccc3NC3=C2C(=O)CC(C)(C)C3)cc1OC (configuration not stated)	-3	-1	-3	-3	3	/
O=C(Nc1cccc(O)c1)C1CCCN1C(=O)OCc1ccccc1 (configuration not stated)	5	-5	18*	-7	-3	-10
